This is a sample that favours compounds with a hit; in the whole collection about 13% have one here.
LASV entry inh: Lassa virus entry inhibition | Lassa virus pseudotype entry inhibition, cell reporter | 300,000 tested, 1.2% active | Potency, µM (series often up to 37.9 µM), usual class: inhibitors; calls by dose curve; tested in HEK293 cells; also: nearly all actives have a fitted effect of over 50% in size
MARV entry inh: Marburg virus entry inhibition; Marburg virus pseudotyped entry inhibition, cell reporter; Potency, µM (top dose mostly 37.8 µM), usual class: inhibitors; 300,000 tested, 1.8% active; calls by dose curve; tested in HEK293 cells
Cycloheximide cs: counter-screen for Shiga toxin inhibitors: cycloheximide protein synthesis inhibition; max response, %; cell reporter, cycloheximide protein synthesis inhibition counterscreen; 300,000 tested, 12% active; in the data active = max response mostly above about 13%, no sharp cut-off; inactive = mostly below about 14%; also: read at 38.3 µM for the half of the compounds with a filed dose
HCV inhibitor: inhibitors of hepatitis C virus infection | 340,000 tested, 3.4% active | Huh7.5.1 HCVcc-Cre infection, luciferase reporter, 44 h | Potency, µM (series often up to 41.8 µM), hits mostly inhibitors; active = well fitted inhibition curve with a large enough effect; inconclusive = small, poorly fitted or top-dose-only effect, or another doubt; inactive = no such curve, though single readings can be large or run the other way
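After 44 h co-culture of compound, cells and HCVcc-Cre (~0.5 moi), substrate is added for 15 min at room temperature and luciferase measured over 15 sec. Cells were seeded at 1,000/well and pre-cultured 4 h.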
FMDV inh: foot and mouth disease virus antiviral activity; Potency, µM (titrated, usually from 57.9 µM), most hits filed as inhibitors; FMDV antiviral cell-based qHTS; 410,000 tested, 1.2% active; calls by dose curve; tested in HEK293T cells; also: read-out not given here; nearly all actives have a fitted effect of over 45% in size
Shiga inhibitor: Shiga toxin inhibition. Vero cells, Shiga toxin protein synthesis inhibition reporter. inhibition, % at 38.7 µM. 290,000 tested, 9.2% active. AID 2315; in the data active = inhibition mostly above about 28%, no sharp cut-off; inactive = mostly below about 43%
A number is an active result; - = inactive; ? = inconclusive; . = not tested or not shown.

SMILES | LASV entry inh | MARV entry inh | Cycloheximide cs | HCV inhibitor | FMDV inh | Shiga inhibitor
O=C(COc1cccc2c1CCN(Cc1ccc(Br)cc1)C2=O)NCc1ccco1 | ? | ? | 29 | ? | ? | -
Cc1ccsc1C(=O)N1CCN(S(=O)(=O)c2cccs2)CC1 | - | - | - | - | - | -
O=C(NCc1ccco1)Nc1ccccc1Cl | - | - | 18 | - | - | 74
O=C1c2cccc(OCC(=O)N3CCCc4ccccc43)c2CCN1Cc1ccccc1 | - | ? | 14 | ? | - | -
CC(=O)Nc1ccc(S(=O)(=O)Nc2ccc(Cl)cn2)cc1 | - | ? | - | - | - | .
O=C(NCc1ccc2c(c1)OCO2)c1ccco1 | - | - | - | - | - | -
Cn1c(=O)c2c(O)c(C=NCc3ccccc3)c(=O)n(C)c2n(C)c1=O | - | - | - | - | - | -
CC1(C)CC(NCc2ccncc2)CC(C)(C)N1 | - | - | - | - | - | -
NC(=S)NN=Cc1nccc2c(C(F)(F)C(F)(F)C(F)(F)F)cccc12 | . | . | . | . | - | .
CCOC(=O)NNc1nncc2ccccc12 | . | . | . | - | - | .
Cc1ccc(C(=O)NCCc2nnc3ccc(SCC(=O)N4CCCC4)nn23)cc1 | ? | - | 42 | - | - | 53
O=C(CSc1nc2ccccc2c(=O)n1-c1ccccc1)N1CCC1 | . | . | - | - | - | -
COc1ccccc1Nc1nc(C)c(C(=O)Nc2ccccc2)s1 | ? | ? | - | ? | - | -
CCCn1c(SCC(=O)N2c3ccccc3Sc3ccccc32)nc2c1c(=O)n(C)c(=O)n2C | - | - | - | ? | - | -
C/C(=N/Nc1ccc(C(=O)O)cc1)c1ccc(O)c(O)c1O | - | - | 51 | - | - | 84
CNC(=O)Nc1ccc2nc(C)sc2c1 | - | - | 16.5 | - | - | -
CCc1ccc(-c2cc(C(=O)N/N=C/c3ccccn3)[nH]n2)cc1 | . | - | - | - | - | -
Cc1ccc2c(CN3CC(C)CC(C)C3)cc(=O)oc2c1C (centres undefined) | - | - | - | ? | - | -
O=C(NNC(=O)c1ccc2ccccc2c1O)c1cccs1 | ? | ? | - | - | - | -
COc1ccc(/C=N/OCC(=O)NC(c2ccccc2)c2ccccc2)c(OC)c1 | 2.2µM | ? | - | ? | ? | -
COc1ccc(NC(=O)C(C)N2C(=O)c3ccccc3C2=O)c(OC)c1 (centres undefined) | . | . | . | - | - | .
NNC(=S)Nc1ccccc1Cl | - | - | 43 | - | - | 86
CC1(C)Cc2c(C#N)c(N3CCOCC3)nc(-c3ccccc3)c2CO1 | - | - | - | - | ? | -
N#Cc1ccsc1NC(=O)CN1CCN(c2ccccc2O)CC1 | ? | ? | - | - | - | -
O=C1NC(=O)/C(=C/c2ccc(O)cc2)S1 | - | - | 36 | - | - | 75
SMILES | LASV entry inh | MARV entry inh | Cycloheximide cs | HCV inhibitor | FMDV inh | Shiga inhibitor
O=C(NCCc1ccccc1)c1cc(-c2ccco2)on1 | - | - | 45 | ? | - | 104
Cc1nn(-c2ccccc2)c(N)c1N=Nc1ccccc1 | ? | ? | 74 | ? | - | 77
Cc1nn(-c2ccccc2)c(N)c1Sc1ccc([N+](=O)[O-])cc1 | - | - | 20 | - | 32µM | -
Cc1nn(Cc2ccccc2)c(Cl)c1C(=O)NCCc1ccccc1 | . | . | 55.8 | - | - | 59.7
O=S(=O)(Nc1cccc2cccnc12)c1cccs1 | . | . | 20.1 | . | . | -
COC(=O)c1ccc2c(C)c(C(C)(C)O)[nH]c2c1 | . | . | 14.5 | - | - | -
COc1cc(C(=O)NCc2ccccc2)ccc1OC(F)F | - | - | - | - | - | -
Cc1nc(NC(=O)c2cccs2)ccc1Br | 6.3µM | ? | 54 | ? | - | 106
NC1=NS(=O)(=O)NC1c1cccc(F)c1 (centres undefined) | - | - | - | - | - | -
OCC(O)/C=N/Nc1nc2ccccc2s1 (centres undefined) | - | ? | - | - | - | 48
COc1cccc(C(=O)/C=C/Nc2cc(C)ccc2O)c1 | - | ? | 51 | 2.2µM | - | 88
COc1ccc(C2=C(CN(C)C)C(c3ccccc3)c3ccccc3O2)cc1 (centres undefined) | 13µM | ? | - | - | - | -
O=c1c2ccccc2nc(/C=C/c2cccc3ccccc23)n1-c1ccccc1Cl | - | . | . | . | 22µM | .
CCCC(=O)Nc1sc2c(c1C(=O)OC)C(C(=O)OC)CC2 (centres undefined) | - | ? | - | ? | - | -
CCN(C(=O)COC(=O)CCNS(=O)(=O)c1ccccc1F)c1c(N)n(Cc2ccccc2)c(=O)[nH]c1=O | - | - | . | - | - | .
Cc1ccc(NC(=O)c2cc(N3C(=O)C4CC=CCC4C3=O)ccc2N2CCOCC2)cc1Cl (centres undefined) | - | - | - | - | - | -
CCOc1cc(CNc2ccc(N3CCCC3)cc2)cc(Cl)c1OC | ? | - | - | - | - | 41
O=C(c1ccc(-c2ccccc2)cc1)N1CCCC1 | - | - | - | - | - | -
O=C(NN=C1CCCC1)c1ccc(O)cc1 | . | . | 30 | - | - | 42
CCOC(=O)C1(Cc2cccc(OC)c2)CCN(Cc2cccnc2)CC1 | - | - | 34.8 | - | - | 99.3
Cc1ccc(C)c(Nc2nn3c(=O)c4cc5c(cc4nc3s2)OCO5)c1 | - | ? | . | . | - | .
Nc1ccn([C@@H]2O[C@H](CO)[C@@H](O)[C@@H]2O)c(=O)n1 | ? | ? | - | ? | - | -
Cc1sc(N=Nc2ccc(N(C)C)cc2)[n+]([O-])c1C | . | . | . | . | - | .
Cc1ccc(-c2nc(N3CCOCC3)s[n+]2-c2ccccc2)cc1 | ? | ? | 62 | - | - | 85
COc1cccc(C(=O)Nc2ccc(N(C)C)cc2)c1OC | - | - | 39 | - | - | 124
SMILES | LASV entry inh | MARV entry inh | Cycloheximide cs | HCV inhibitor | FMDV inh | Shiga inhibitor
COc1cc(-c2nc(-c3cccnc3)no2)cc(OC)c1OC | - | - | - | - | - | -
CCCCNC(=O)c1ccc(N2CCC3(CC2)OCCO3)c([N+](=O)[O-])c1 | ? | - | - | - | - | -
Cc1ccc(NC(=O)c2cc(C)nc3ccccc23)c(C)c1 | . | . | - | - | - | .
Cc1noc(C)c1C(=O)OCC(=O)Nc1cccc(S(N)(=O)=O)c1 | - | - | - | - | - | -
O=C(O)c1cccc(N=NN2CCOCC2)c1 | - | ? | 18 | - | - | -
S=C(Nc1ccc(Cl)cc1)Nc1ccc2c(c1)OCCO2 | . | . | 39 | - | - | 58
